Unmarked numbers belong to inactive results. The source made the active and inactive calls.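 Rule for the calls: active = viability at 10 µM of 29.74% or lower, 3 SD below the compound median; inactive = the rest.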
test: viability of HCT116 lacking mutant beta-catenin – cell-based, DP diverse set, validation, pilot screen (AID 1004); details: HCT116 (mutant beta-catenin deleted) viability, CellTiter-Glo, 60 h; at 10 µM; stronger effect = lower value

| SMILES | viability |
| --- | --- |
| C=CCc1ccc(O)c(-c2cc(CC=C)ccc2O)c1 | 99.2% |
| CO[C@@H]1[C@@H](OC(N)=O)[C@@H](O)[C@H](Oc2ccc3c(O)c(NC(=O)c4ccc(O)c(CC=C(C)C)c4)c(=O)oc3c2C)OC1(C)C | 99.5% |
| O=C(O)c1cc(=O)c2c(OCC(O)COc3cccc4oc(C(=O)O)cc(=O)c34)cccc2o1 | 100% |
| COc1ccc(/C=C/c2cc(OC)cc(=O)o2)cc1 | 103% |
| COc1ccc(CC(N)C(=O)N[C@H]2[C@@H](O)[C@H](n3cnc4c(N(C)C)ncnc43)O[C@@H]2CO)cc1 (stereo not given in full) | 7.16% (active) |
| O=c1[nH]cnc2ccccc12 | 98.6% |
| CC1COC2=C1C(=O)C(=O)c1c2ccc2c1CCCC2(C)C (stereo not given) | 32.2% |
| CC(=O)N[C@H]1C(O[C@@H]2O[C@H](C[C@@H](O)[C@H]3O[C@@H](N4CCC(=O)NC4=O)[C@H](O)[C@@H]3O)[C@H](O)[C@H](O)[C@H]2NC(=O)/C=C/CCCCCCCCCCC(C)C)OC(CO)[C@@H](O)[C@@H]1O (stereo not given in full) | 55.1% |
| NCC(=O)N[C@@H](CCCN=C(N)N)C(=O)NCC(=O)N[C@@H](CC(=O)O)C(=O)N[C@@H](CC(N)=O)C(=O)N1CC[C@@H](C(=O)O)C1 | 95.6% |
| OCCN(CCO)c1nc(N2CCCCC2)c2nc(N(CCO)CCO)nc(N3CCCCC3)c2n1 | 109% |
| CN1C2CCC1CC(OC(=O)C(CO)c1ccccc1)C2 (stereo not given) | 97.1% |
| Cn1c(=O)c2[nH]cnc2n(C)c1=O | 100% |
| CCCCCCCCCCCCCCCC(=O)OCC(O)C1OC(=O)C(O)=C1O (stereo not given) | 100% |
| C[C@@H]1CC[C@]2(C(=O)O)CC[C@]3(C)C(=CCC4[C@@]5(C)C[C@@H](O)[C@H](O)[C@@](C)(CO)C5CC[C@]43C)C2[C@H]1C (stereo not given in full) | 100% |
| CCC(C)CCCCC(=O)N[C@@H](CCN)C(=O)N[C@H](C(=O)N[C@@H](CCN)C(=O)N[C@H]1CCNC(=O)C([C@@H](C)O)NC(=O)[C@@H](CCN)NC(=O)[C@H](CCN)NC(=O)[C@H](CC(C)C)NC(=O)[C@@H](CC(C)C)NC(=O)[C@H](CCN)NC1=O)[C@@H](C)O (stereo not given in full) | 94.3% |
| CCOC(=O)c1ncn2c1CN(C)C(=O)c1cc(F)ccc1-2 | 99.8% |
| CC1=C(/C=C/C(C)=C/C=C/C(C)=C/C(=O)O)C(C)(C)CCC1 | 96.5% |
| CCn1cc(C(=O)O)c(=O)c2ccc(C)nc21 | 94.8% |
| COc1ccc2c3c1O[C@H]1C[C@@H](O)C=C[C@@]31CCN(C)C2 | 94% |
| O=c1c(-c2ccc(O)cc2)coc2cc(O)cc(O)c12 | 96.7% |
| Cc1ccc2c(c1)C(=O)C1(O)CCN(c3ccccc3)C1=N2 (stereo not given) | 91% |
| O=C1OC(c2cc(I)c(O)c(I)c2)(c2cc(I)c(O)c(I)c2)c2ccccc21 | 97.5% |
| CC(C)=CCC[C@](C)(O[C@@H]1O[C@H](CO)[C@@H](O)[C@H](O)[C@H]1O)[C@H]1CC[C@]2(C)[C@@H]1[C@H](O)C[C@@H]1[C@@]3(C)CC[C@H](O[C@@H]4O[C@H](CO)[C@@H](O)[C@H](O)[C@H]4O[C@@H]4O[C@H](CO)[C@@H](O)[C@H](O)[C@H]4O)C(C)(C)[C@@H]3[C@@H](O)C[C@]12C | 93.8% |
| NCCNS(=O)(=O)c1cccc2c(Cl)cccc12 | 95.7% |
| COc1ccc(CCN2CCC(Nc3nc4ccccc4n3Cc3ccc(F)cc3)CC2)cc1 | 44.6% |
| COc1cc(Cc2cnc(N)nc2N)cc(OC)c1OC | 94.7% |
| CN1CCN(C2Cc3ccccc3Sc3ccc(S)cc32)CC1 (stereo not given) | 79.5% |
| C=C1CC[C@H](O)C/C1=C/C=C1\CCC[C@]2(C)[C@@H]([C@H](C)CCCC(C)C)CC[C@@H]12 | 104% |
| O=C(c1ccccc1)c1ccccc1 | 97.8% |
| Cc1cc2c(C(C)C)c(O)c(O)c(C=O)c2c(O)c1-c1c(C)cc2c(C(C)C)c(O)c(O)c(C=O)c2c1O | 28.5% (active) |
